Data: PubChem BioAssay (Tox21)
“And” between values parts separate entries of the source, which are not always exact repeats. Identical values can stand only once. Results filed as inconclusive are left out. Where a call stands in place of a potency, no number is given. A structure can be active in one record and inactive in another. The source made the active and inactive calls. Unless noted, calls come from the whole dose curve; as a rule, active = well fitted curve in the direction sought with a large enough effect in the repeat runs; inconclusive = weak or mixed curves; inactive = flat fitted curve, though single readings scatter.

Experiments:
[1] = qHTS assay to test for compound auto fluorescence at 535 nm (green) in HEK293 cells (AID 720680)
[2] = qHTS assay to test for compound auto fluorescence at 460 nm (blue) in HEK293 cell free culture (AID 720681)
Method in brief: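 Test compounds were pinned into cell-free culture medium (DMEM with 10% FBS) and fluorescence was read directly at Ex/Em 405/460 nm. Signals were expressed as fluorescence equivalents of triamterene, with DMSO vehicle as control.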

[3] = qHTS assay to test for compound auto fluorescence at 535 nm (green) in HEK293 cell free culture (AID 720682)
Method in brief: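 Each library compound, or DMSO control, is added by pintool to medium alone, comprising DMEM and 10% FBS. Emission at 535 nm following 485 nm excitation is quantified against fluorescein.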

[4] = qHTS assay to test for compound auto fluorescence at 590 nm (red) in HEK293 cell free culture (AID 720683)
Method in brief: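 Tox21 10K library compounds were pinned into cell-free DMEM with 10% FBS and fluorescence was read at excitation 540 nm. Activity is expressed as Rose Bengal sodium equivalency.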

[5] = qHTS assay to test for compound auto fluorescence at 590 nm (red) in HepG2 cell free culture (AID 720684)
Method in brief: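 Readout: intrinsic compound fluorescence at 590 nm emission after 540 nm excitation, scaled to Rose Bengal sodium. Matrix was cell-free MEM with 10% FBS; DMSO vehicle wells served as control.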

[6] = qHTS assay to test for compound auto fluorescence at 460 nm (blue) in HepG2 cell free culture (AID 720685)
Method in brief: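 Cell-free plates of MEM plus 10% FBS received 23 nL compound or DMSO vehicle; blue-channel (405/460 nm) intensity scored against triamterene as reference fluorophore.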

[7] = qHTS assay to test for compound auto fluorescence at 535 nm (green) in HepG2 cell free culture (AID 720686)
[8] = qHTS assay to test for compound auto fluorescence at 460 nm (blue) in HepG2 cells (AID 720687)
Method in brief: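 Cells (2,000/well in MEM with 10% FBS) attached overnight at 37 C, then were exposed to compound or DMSO for 1 hr at 37 C, 5% CO2. Fluorescence read at Ex/Em 405/460 nm, expressed as triamterene-equivalent signal.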

[9] = target: Glucocorticoid receptor (Homo sapiens) (UniProt P04150); test: qHTS assay to identify small molecule agonists of the glucocorticoid receptor (GR) signaling pathway (AID 720691; active = well fitted activation curve with a large enough effect in the signal ratio in the repeat runs, not every such curve was filed as active; the % refers to the signal ratio; note: potency is the fitted concentration of half-maximal effect)
Method in brief: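 Measures GR pathway activation through a GRE-beta-lactamase reporter stably integrated in HeLa cells, with 18 h compound treatment at 37 C and fluorescence detection using a FRET substrate.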

[10] = target: Glucocorticoid receptor (Homo sapiens) (UniProt P04150); test: qHTS assay to identify small molecule antagonists of the glucocorticoid receptor (GR) signaling pathway (AID 720692; active = well fitted inhibition curve with a large enough effect in the signal ratio in the repeat runs, not every such curve was filed as active; the % refers to the signal ratio; note: potency is the fitted concentration of half-maximal effect)
Method in brief: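 Tox21 10K library screened in concentration-response for blockade of dexamethasone (5 nM final)-induced GRE-bla reporter activity in HeLa cells; 18 h treatment, fluorescence read.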

Chain of Glucocorticoid receptor (Homo sapiens) (P04150 whole entry, looked up): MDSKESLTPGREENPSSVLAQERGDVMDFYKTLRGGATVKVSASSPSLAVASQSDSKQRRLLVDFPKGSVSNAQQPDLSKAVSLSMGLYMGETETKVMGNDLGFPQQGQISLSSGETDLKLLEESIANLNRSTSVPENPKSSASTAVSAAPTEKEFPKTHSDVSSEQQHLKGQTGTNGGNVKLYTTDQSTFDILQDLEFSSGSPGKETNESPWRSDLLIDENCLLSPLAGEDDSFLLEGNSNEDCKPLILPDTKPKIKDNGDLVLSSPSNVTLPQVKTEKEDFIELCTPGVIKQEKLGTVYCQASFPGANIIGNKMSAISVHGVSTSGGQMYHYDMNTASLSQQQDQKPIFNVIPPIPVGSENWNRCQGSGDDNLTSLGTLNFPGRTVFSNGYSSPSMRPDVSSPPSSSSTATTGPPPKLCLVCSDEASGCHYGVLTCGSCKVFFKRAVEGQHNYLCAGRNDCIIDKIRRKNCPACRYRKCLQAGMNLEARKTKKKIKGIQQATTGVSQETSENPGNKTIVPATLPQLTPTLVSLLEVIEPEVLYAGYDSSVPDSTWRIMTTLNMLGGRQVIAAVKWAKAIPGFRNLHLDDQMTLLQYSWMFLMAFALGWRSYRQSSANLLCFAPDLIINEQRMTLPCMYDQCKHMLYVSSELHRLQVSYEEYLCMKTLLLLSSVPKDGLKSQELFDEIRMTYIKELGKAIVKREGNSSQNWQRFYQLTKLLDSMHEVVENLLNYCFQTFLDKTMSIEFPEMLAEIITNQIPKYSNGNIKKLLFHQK

NC(=O)c1ccc([N+](=O)[O-])cc1
outcome [1]: inactive
outcome [2]: inactive
outcome [3]: inactive
outcome [4]: inactive
outcome [5]: inactive
outcome [6]: inactive
outcome [7]: inactive
outcome [8]: inactive
Potency [9]: inactive
Potency [10]: inactive

O=C(O)CCCc1ccccc1
outcome [1]: inactive
outcome [2]: inactive
outcome [3]: inactive
outcome [4]: inactive
outcome [5]: inactive
outcome [7]: inactive
outcome [8]: inactive
Potency [9]: inactive
Potency [10]: inactive

C[C@H](NC(CCc1ccccc1)C(=O)O)C(=O)N1CCC[C@H]1C(=O)O (some centres not stated)
outcome [1]: inactive
outcome [2]: inactive
outcome [3]: inactive
outcome [4]: inactive
outcome [5]: inactive
outcome [7]: inactive
outcome [8]: inactive
Potency [9]: inactive
Potency [10]: inactive

CN(C(=O)c1c(O)c2ccccc2n(C)c1=O)c1ccccc1
outcome [1]: inactive
outcome [2]: inactive
outcome [3]: inactive
outcome [4]: inactive
outcome [5]: inactive
outcome [6]: inactive
outcome [7]: inactive
outcome [8]: inactive
Potency [9]: inactive
Potency [10]: inactive

O=c1cc(-c2ccccc2)oc2ccccc12
outcome [1]: inactive
outcome [2]: inactive
outcome [3]: inactive
outcome [4]: inactive
outcome [5]: inactive
outcome [6]: inactive
outcome [7]: inactive
outcome [8]: inactive
Potency [10]: 27.5 µM (active) and 14.3 µM (active)

CCSC(=O)N(CC(C)C)CC(C)C
outcome [1]: inactive
outcome [2]: inactive
outcome [3]: inactive
outcome [4]: inactive
outcome [5]: inactive
outcome [6]: inactive
outcome [7]: inactive
outcome [8]: inactive
Potency [9]: inactive
Potency [10]: inactive

CN(C)CCCSc1ccccc1NC(=O)/C=C/c1ccccc1
outcome [1]: inactive
outcome [2]: inactive
outcome [3]: inactive
outcome [4]: inactive
outcome [5]: inactive
outcome [6]: inactive
outcome [7]: inactive
outcome [8]: inactive
Potency [9]: inactive
Potency [10]: inactive

Cc1ccc(C#N)cc1
outcome [1]: inactive
outcome [2]: inactive
outcome [3]: inactive
outcome [4]: inactive
outcome [5]: inactive
outcome [6]: inactive
outcome [7]: inactive
outcome [8]: inactive
Potency [9]: inactive
Potency [10]: inactive

CC(=O)N(CC(O)CO)c1c(I)c(C(=O)NCCO)c(I)c(C(=O)NCC(O)CO)c1I (configuration not stated)
outcome [1]: inactive
outcome [2]: inactive
outcome [3]: inactive
outcome [4]: inactive
outcome [5]: inactive
outcome [7]: inactive
outcome [8]: inactive

COCCc1ccc(OCC(O)CNC(C)C)cc1 (configuration not stated)
outcome [1]: inactive
outcome [2]: inactive
outcome [3]: inactive
outcome [4]: inactive
outcome [6]: inactive
outcome [7]: inactive
outcome [8]: inactive
Potency [9]: inactive and 10.7 µM (active)
Potency [10]: inactive

CCCCC/C=C\CCC=O
outcome [1]: inactive
outcome [2]: inactive
outcome [3]: inactive
outcome [4]: inactive
outcome [5]: inactive
outcome [7]: inactive
outcome [8]: inactive
Potency [9]: inactive
Potency [10]: inactive
